Source: PubChem BioAssay (NCATS)
Results filed as inconclusive are left out. Entries that show only a call come without a potency. Activity calls are given as the source filed them. The call rests on the fitted dose curve; in most records, active means well fitted cell-killing curve with a large enough effect; inconclusive means small, poorly fitted or top-dose-only effect, or effect the other way; inactive means flat fitted curve, though single readings scatter. Where a SMILES comes first, the peptide text is derived from it. The star is where a group is joined. Hexanoyl = CCCCCC(=O)*

Assays:
Tov-21-G = assay: Primary qHTS to identify gynecologic anti-cancer compounds using libraries of approved drugs and bioactive compounds (AID 1345084); details: Gynecologic cancer cell panel viability, ATPlite luminescence, 48 h; series mostly up to 57.5 µM; further: nearly all actives have a fitted effect of over 55% in size
Procedure, shortened: (§1)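 Cells, 1,000 per well, were allowed to settle for 16 h at 37 C before compound addition. Five concentrations were tested for 48 h, and viability was read by ATPlite luminescence after 15 min at room temperature.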

Tov112D = assay: as above; details: Gynecologic cancer cell panel viability, ATPlite luminescence, 48 h; series mostly up to 57.5 µM
Procedure, shortened: as §1

Row | SMILES | Potency (Tov-21-G) | Potency (Tov112D)
1 | C[C@]12CC/C(=N\OCC(=O)O)C=C1CC[C@@H]1[C@@H]2[C@@H](O)C[C@@]2(C)[C@H]1CC[C@]2(O)C(=O)CO | inactive | inactive
2 | COc1cccc(CNc2ccc(S(=O)(=O)Nc3nc4ccccc4s3)cc2)c1O | inactive | inactive
3 | CCCC(C(=O)O)c1c(C)nc2ccc(Cl)cc2c1-c1ccccc1 (stereo unspecified) | inactive | inactive
4 | O=C(/C=C/c1ccc(O)cc1)OC[C@H]1O[C@H](O[C@@]2(CO)O[C@@H](CO)[C@H](O)[C@H]2O)[C@H](O)[C@@H](O)[C@@H]1O | inactive | inactive
5 | CCc1nn(CCO)c(CC)c1Oc1cc(C#N)cc(C#N)c1 | inactive | inactive
6 | COc1cc(CO)cc(OC)c1O[C@@H]1O[C@H](CO)[C@@H](O)[C@H](O)[C@H]1O | inactive | inactive
7 | OC[C@H]1O[C@@H](Oc2cc(O)cc(-c3cc4ccc(O[C@@H]5O[C@H](CO)[C@@H](O)[C@H](O)[C@H]5O)cc4o3)c2)[C@H](O)[C@@H](O)[C@@H]1O | inactive | inactive
8 | COc1cc2nc(=NC(=O)c3cccnc3)n3c(c2cc1OC)NCC3 | inactive | inactive
9 | Cc1cc(C(=O)N2Cc3cnn(C)c3Nc3ccccc32)ccc1CNC(=O)N1CCN(Cc2cc(O)cc(O)c2)CC1 | inactive | inactive
10 | COC(=O)C1=CO[C@@H](O[C@@H]2O[C@H](CO)[C@@H](O)[C@H](O)[C@H]2O)[C@H]2[C@@H]1[C@H](O)C[C@]2(C)O | inactive | inactive
11 | C[C@]1(O)CC[C@@H]2C(C(=O)O)=CO[C@@H](O[C@@H]3O[C@H](COC(=O)/C=C/c4ccc(O)c(O)c4)[C@@H](O)[C@H](O)[C@H]3O)[C@@H]21 | inactive | inactive
12 | CC(CCc1ccc(O)cc1)O[C@@H]1O[C@H](CO[C@@H]2OC(CO)[C@H](O)[C@H]2O)[C@@H](O)[C@H](O)[C@H]1O (stereo partly specified) | inactive | inactive
13 | Cc1ccc2[nH]c(=O)c(C3=NN(C(=O)CCC(=O)O)C(c4ccc(Br)cc4)C3)c(-c3ccccc3)c2c1 (stereo unspecified) | inactive | inactive
14 | Cc1ccc(-c2c(-c3nn(C)c4ncnc(N5CCC(N6CCCCC6)C5)c34)cnn2C)cc1 (stereo unspecified) | inactive | inactive
15 | COc1cc(/C=C/C(=O)O[C@@H]2O[C@H](CO)[C@@H](O)[C@H](O)[C@H]2O)ccc1O | inactive | inactive
16 | CCC12CCCN3CCc4c(n(c5ccccc45)C(O)C1)C32 (stereo unspecified) | inactive | inactive
17 | CC(=O)OC1CC(=O)C2(C)C3CC4=C(OC(C)CC4=O)OC3(C)CCC2C1(C)C (stereo unspecified) | inactive | inactive

Row | SMILES | Potency (Tov-21-G) | Potency (Tov112D)
18 | COc1ccc(C2COc3cc(O)ccc3C2)c(O)c1OC (stereo unspecified) | inactive | inactive
19 | CC/C=C\CC1C(CC(=O)O)CCC1OC1OC(CO)C(O)C(O)C1O (stereo unspecified) | inactive | inactive
20 | CCOC(=O)COc1ccc2c(c1)C[C@@H](NC[C@H](O)c1cccc(Cl)c1)CC2 | inactive | inactive
21 | CCOc1ncc(S(=O)(=O)N2CCN(CC)CC2)cc1-c1nc2c(CC)n(CCOC)nc2c(=O)[nH]1 | inactive | inactive
22 | CC1=CC2=C(C)C(=O)C(C)(O)C(O)C2CO1 (stereo unspecified) | inactive | inactive
23 | Cc1ccccc1NC(=O)Nc1ccc(CN2C(=O)N([C@@H](CC(C)C)C(=O)N[C@@H](CC(=O)O)c3ccccc3)C(=O)C2(C)C)cc1 | inactive | inactive
24 | CC1=CC[C@@]2(C)CC[C@@](O)(C(C)C)[C@@H]2[C@@H](O)C1 | inactive | inactive
25 | COc1ccc2c(c1)C=C1Cn3c-2c(C2CCCCC2)c2ccc(cc23)C(=O)NS(=O)(=O)N(C)CCOCCN(C)C1=O | inactive | inactive
26 | CC1(C)CC(NC(=O)C(=O)Nc2ccc(Cl)cc2)CC(C)(C)N1 | inactive | inactive
27 | C[C@@]1(O)[C@H](O)[C@@H](CO)O[C@H]1n1cnc2c(=O)[nH]c(N)nc21 | inactive | inactive
28 | Cn1cc(-c2c[nH]c3ncnc(N4CCOCC4)c23)cn1 | inactive | inactive
29 | C[C@@H]1C[C@H]2OC(=O)[C@@]3(C)CCC[C@](C)(C23)[C@@]1(O)CCC1=CC(=O)OC1O (stereo partly specified) | inactive | inactive
30 | FC(F)(F)c1nnc2c(Sc3ccccc3)nc3ccc(Cl)cc3n12 | inactive | inactive
31 | C=C(CCO)C(=O)OCC1OCC(OC(=O)C(=C)CCO[C@@H]2O[C@H](COC(=O)C(=C)CCO[C@@H]3O[C@H](CO)[C@@H](O)[C@H](O)[C@H]3O)[C@@H](O)[C@H](O)[C@H]2O)C(O)C1O (stereo partly specified) | inactive | inactive
32 | CC1=C[C@@H]2[C@H]3[C@@H]4O[C@@](C)(CC[C@H]4O)[C@H]3CC(=O)[C@]23C(=O)N[C@@H](CC(C)C)[C@@H]3[C@@H]1C | inactive | inactive
33 | CCCCCC(=O)N1CCC[C@H]1C(=O)N[C@@H](Cc1ccc(O)cc1)C(=O)OC (Hexanoyl-Pro-Tyr-OMe) | inactive | inactive
